Only some compounds are listed: those with a hit (about 1.6% of all), similar ones and a draw of the others.
KCNQ2 inh: KCNQ2 (rat) channel inhibition. B-score at 10 µM. CHO-K1 KCNQ2, FluxOR thallium flux, 20 min; active compounds read low. 310,000 tested, 1.1% active;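 active = fluorescence ratio B-score at most minus 3 library SDs, with starting brightness B-score within 2 library SDs, cut at about -5.5 in these data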
Target sequence (O88943 whole entry, looked up): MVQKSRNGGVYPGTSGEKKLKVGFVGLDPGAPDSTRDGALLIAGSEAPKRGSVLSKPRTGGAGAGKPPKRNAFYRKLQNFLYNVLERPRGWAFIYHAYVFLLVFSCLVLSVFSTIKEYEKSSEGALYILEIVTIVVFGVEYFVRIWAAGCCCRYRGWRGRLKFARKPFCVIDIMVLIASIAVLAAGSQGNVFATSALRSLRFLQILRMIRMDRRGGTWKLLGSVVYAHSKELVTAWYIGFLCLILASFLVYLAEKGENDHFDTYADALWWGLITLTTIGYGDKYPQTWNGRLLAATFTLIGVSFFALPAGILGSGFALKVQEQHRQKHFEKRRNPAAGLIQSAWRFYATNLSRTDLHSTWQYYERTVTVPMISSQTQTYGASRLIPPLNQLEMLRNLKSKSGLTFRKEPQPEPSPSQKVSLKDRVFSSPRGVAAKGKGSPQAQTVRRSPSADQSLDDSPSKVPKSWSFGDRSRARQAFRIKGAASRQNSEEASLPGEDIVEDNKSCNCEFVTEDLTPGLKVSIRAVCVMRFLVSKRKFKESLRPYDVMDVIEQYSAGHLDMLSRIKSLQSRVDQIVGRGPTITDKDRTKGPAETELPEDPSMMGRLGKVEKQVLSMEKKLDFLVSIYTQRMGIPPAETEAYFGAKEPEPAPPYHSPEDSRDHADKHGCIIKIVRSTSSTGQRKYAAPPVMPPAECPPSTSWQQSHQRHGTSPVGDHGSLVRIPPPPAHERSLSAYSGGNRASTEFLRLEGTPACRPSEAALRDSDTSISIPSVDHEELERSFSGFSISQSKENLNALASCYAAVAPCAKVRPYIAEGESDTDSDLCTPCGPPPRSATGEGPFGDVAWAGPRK
KCNQ2 pot: potentiators of rat KCNQ2 potassium channel; O88943; CHO-K1 KCNQ2, FluxOR thallium flux fluorescence; active compounds read high; B-score at 10 µM; 310,000 tested, 0.54% active; AID 2239;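 active = fluorescence ratio B-score at least 3 SD of library B-scores, with initial fluorescence B-score within 3 of them, cut at about 5.3 in these data; same plate scores as AID 2156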;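 also: B-score of peak minus minimum over baseline fluorescence ratio after K+ and Tl+ stimulus; positive B-score means potentiation of KCNQ2 with more thallium influx and brighter signal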
Starred values were filed as active, the others as inactive; i = inactive; x = not tested or not shown.

SMILES | KCNQ2 inh | KCNQ2 pot
CC(NCc1cccc(Cl)c1Cl)C(O)c1ccccc1 (centres undefined) | i | x
CCN(CC)P(=O)(/C=C(\Cl)c1ccccc1)/C=C(\Cl)c1ccccc1 | -5.9* | -5.9
CCCN1CCc2cccc3c2[C@H]1Cc1ccc(O)c(O)c1-3 | -6* | -6
COCCCn1c(N)c(C(=O)OCCOC)c2nc3ccccc3nc21 | i | 0.78
CN[C@H]1C[C@H]2O[C@@](C)([C@H]1OC)n1c3ccccc3c3c4c(c5c6ccccc6n2c5c31)C(=O)NC4 | i | 9.3*
Cc1ccc(Oc2cc(NN3CCCCC3)c([N+](=O)[O-])cc2[N+](=O)[O-])c([N+](=O)[O-])c1 | i | x
O=C(CCc1nc(-c2ccccc2F)no1)N1CCC2(CC1)OCCO2 | i | x
Cc1ccc(N=C(/N=C(\N)N[N+](=O)[O-])Nc2ccc(C)cc2)cc1 | i | 0.41
N=C1SCC(=O)N1Cc1ccccc1 | i | 1.3
O=c1oc2ccccc2c(O)c1[C@H]1c2ccc(O)cc2Oc2c1c(=O)oc1ccccc21 | i | x
Cc1ccc2c(c1)N(N=O)CCC2 | i | x
CN(C)CC1CCCCC1OC(=O)Cc1ccc(Cl)c([N+](=O)[O-])c1 (centres undefined) | i | x
Cc1cc([N+](=O)[O-])c(Cl)cc1NC(=O)C(C)C | i | 0.97
Cc1ncc(CN2CCCC(C(=O)c3ccc(C(C)(C)C)cc3)C2)s1 (centres undefined) | i | x
Cc1ccc(C(c2nnnn2Cc2ccccc2)N2CC=C(c3ccc(F)cc3)CC2)cc1 (centres undefined) | -5.7* | -5.7
O=P(Nc1cccc(Cl)c1)(Oc1ccccc1)Oc1ccccc1 | -5.6* | -5.6
Cc1cccc(-n2c(C)nc3ccc(Cl)cc3c2=O)c1 | i | x
C[N+](C)(N)CCOC(=O)C(O)(c1ccccc1)C1CCCCC1 (centres undefined) | i | x
CN1C2CCC1CC(OC(=O)c1cc(Cl)cc(Cl)c1)C2 (centres undefined) | i | x
CCCCNC(=O)c1c(N)n(CCCOC)c2nc3ccccc3nc12 | -8.5* | -8.5
CN1CCN(Cc2cn(C)c3ccccc23)CC1CCO (centres undefined) | i | x
CC(C)n1c(=O)c(C=Nc2cccc([N+](=O)[O-])c2)c(O)n(CCc2ccccc2)c1=O | -6.7* | -6.7
Nc1ncn[nH]1 | i | x
CCN1C[C@]2(C)CC[C@H](OC)[C@]34C2[C@H](OC(C)=O)[C@@]2(OCO[C@@]25C[C@H](OC)[C@H]2C[C@]3(O)C5[C@H]2OC)[C@@H]14 | i | x
Cc1cc(O)c2c(c1)OC(C)(C)C1=C2CC(C)CC1 (centres undefined) | -7.3* | -7.3
SMILES | KCNQ2 inh | KCNQ2 pot
CCOP(=O)(Cc1cc(C(C)=O)c(C)o1)OCC | i | 1.1
O=C(c1cccs1)c1cn(Cc2ccccc2Cl)c2ccccc12 | -7.3* | -7.3
O=C(O)c1ccccc1-c1ccc(C=C2C(=O)N(c3ccccc3)C(=S)N(c3ccccc3)C2=O)o1 | i | 1.7
COc1cc2c(cc1O)CC1c3c(cc(O)c(OC)c3-2)CCN1C (centres undefined) | i | x
COc1cc2c(cc1/C=C/[N+](=O)[O-])OCO2 | -7.8* | -7.8
Cc1nc2ccccc2c(=O)n1-c1ccc(Br)cc1[N+](=O)[O-] | i | 7.4*
CCN(CC)P(c1n(C)cc[n+]1C)N(CC)CC | i | x
CCc1ccc(CNCCc2ccc(F)cc2)cc1 | i | x
O=C(Nc1cccnc1)c1c(O)c2c(n(Cc3ccccc3)c1=O)CCCC2 | -5.8* | -5.8
O=C1NC(=O)[C@]2(Cc3ccccc3N3CCN(c4ccccc4)CC32)C(=O)N1c1ccccc1 (some centres undefined) | -6.1* | -6.1
Cc1ccc(-n2nc(C)c3c2NC(=O)CSC3c2ccc3c(c2)OCO3)cc1 (centres undefined) | -5.6* | -5.6
CCc1ccccc1NC(=O)CNC1CCCCC1 | i | x
Cc1cccc(OP(=O)(Oc2ccccc2)OC(c2ccccc2)C(F)(F)F)c1 (centres undefined) | -6.5* | -6.5
C[C@H](NC(=O)CCC(=O)N1C[C@H]2C[C@H](C1)c1cccc(=O)n1C2)c1ccccc1 | i | 1.9
C[n+]1c(-c2ccccc2)cc(CCCCc2cc(-c3ccccc3)[n+](C)c(-c3ccccc3)c2)cc1-c1ccccc1 | i | x
Cc1ccc(N2C(=O)NC(=O)C3(Cc4ccccc4N4CCN(c5ccccc5)CC43)C2=O)cc1 (centres undefined) | -7.1* | -7.1
COc1cc(CN2CC3CC(C2)c2cccc(=O)n2C3)cc(OC)c1OC (centres undefined) | i | 0.5
Cc1c2cnn(CC(=O)N3CCC4(CC3)OCCO4)c(=O)c2c(C)n1Cc1ccccc1 | i | x
Fc1ccc(CCNCc2ccccc2Cl)cc1 | i | 0.28
CCCCn1c(O)c(C(C)=Nc2ccc(C(=O)O)cc2)c(=O)[nH]c1=O | i | 5.6*
CCc1nc2ccc(Br)cc2c(=O)n1-c1ccccc1C(F)(F)F | i | x
Cc1ccc(-c2cc(-c3ccc(C)cc3)[n+](-c3ccc(C(=O)O)cc3)c(-c3ccc(C)cc3)c2)cc1 | i | 0.83
CCCC(C)n1[nH]c(=O)c2c1NC(=O)CSC2c1ccccc1 (centres undefined) | i | 1.2
O=C(Cn1ncc2c3ccccc3n(Cc3ccc(F)cc3)c2c1=O)N1CCC2(CC1)OCCO2 | i | 19*
CCN(CC)P(=O)(c1n(CC)cc[n+]1CC)N(CC)CC | i | x
SMILES | KCNQ2 inh | KCNQ2 pot
C=C(C=O)CC1CC(O)[C@]2(C)OC3CC4OC5C[C@]6(C)O[C@]7(C)CCC8OC9C[C@]%10(C)OC%11C(C)=CC(=O)OC%11CC%10OC9C[C@@H](C)C8OC7CC6O[C@]5(C)CC5OC5C4OC3CC2O1 (some centres undefined) | -5.6* | -5.6
Cc1[nH]c2ccccc2c1C(=O)C(=O)N1CC2CC(C1)c1cccc(=O)n1C2 (centres undefined) | i | 0.25
CCc1c(-c2ccccc2)nc2ccccc2c1C(=O)N1CCC2(CC1)OCCO2 | i | x
Fc1ccc(C2=CCN(C(c3ccc(Cl)cc3)c3nnnn3Cc3ccccc3)CC2)cc1 (centres undefined) | i | x
CCOc1ccc(N2C(=O)NC(=O)/C(=C/c3cnc(SC)nc3)C2=O)cc1 | i | 0.58
O=C(/C=C/c1ccc(F)cc1)NC(=S)N1C[C@H]2C[C@H](C1)c1cccc(=O)n1C2 | i | 0.24
O=P(O)(Oc1ccccc1)OC(c1ccccc1)C(F)(F)F (centres undefined) | i | 0.26

Assay outcomes from PubChem BioAssay.
